The list is a sample of the results.
aSyn 5UTR act = Activators working through SNCA 5'UTR binding (MLPCN). AID 1814. alpha-synuclein 5'UTR reporter, activators screen. hit rate 7.1% among 300,000. activity score, % (tested at 7.5 µM), hits read low; in the data active means activity score below about -60%
Hits are given with their value; i = inactive.

SMILES	aSyn 5UTR act
C(=C\c1ccccn1)/c1cccnc1	-76
O=C(NCc1ccco1)c1cc(-c2ccc(Cl)cc2)on1	-130
Cc1ccc(NC(=S)N=Nc2c(O)n(C)c3ccc(S(=O)(=O)N4CCOCC4)cc23)cc1	i
C(=N\n1cnnc1)/c1ccc(OCc2cccc3ccccc23)cc1	-110
CC(C)c1ccc(N(C(=O)c2cc3ccccc3oc2=O)C2C=CS(=O)(=O)C2)cc1 (configuration not stated)	-122.5
Cc1ccc(OC(=O)NC2CCS(=O)(=O)C2)cc1C (configuration not stated)	-122
O=[N+]([O-])c1nn(-c2ccc3c(c2)OCCO3)n(O)c1=NC1CCCC1	-108
CNS(=O)(=O)c1cccc(C(=O)Nc2cccc(Cl)c2)c1	-111
COc1cccc2cc(-c3nc(-c4cccs4)cs3)c(=O)oc12	-174
COc1ccc(C(NC(=O)C(C)C)c2ccc3cccnc3c2O)cc1 (configuration not stated)	i
CCOC(=O)CC(=O)CSc1nc2c(cc1C#N)CCCCC2	-138.0
C/C(=N\NC(=O)c1ccccc1)c1cccc(Br)c1	-109.7
Cn1c(/C=C/c2ccc(Br)cc2)c([N+](=O)[O-])c(=O)n(C)c1=O	-199
CCCSc1nc2c(cnn2-c2ccccc2)c(=O)n1N	-83.0
COc1ccc(-c2ccc(SC)nn2)cc1	i
C[C@@H](CO)NC(=O)c1ccc2c3n(nc2c1)-c1ccc(Cl)cc1CO3	-192.2
Fc1ccccc1-n1cc(-c2ccccc2)[nH]c1=S	-100
Cc1cc(NC(=O)c2ccc(-c3ccccc3F)o2)no1	-125
CCc1nc(SCC#N)c(C#N)cc1C	i
Cc1ccc(NC(=S)Nc2ccc3cn[nH]c3c2)cc1	-83
CCOC(=O)N/N=C/c1cccc(Cl)c1Cl	-97.5
O=C(O)/C=C/C(=O)c1ccc2c(c1)CCc1ccccc1-2	-111
Cc1ccc(Oc2nccc(-c3ccc(Cl)cc3)n2)cc1	-67
O=C(c1ccco1)N1CCN(Cc2c(F)cccc2Cl)CC1	-75
COc1cccc2oc3ccc(C#CC4(N)CCCCC4)cc3c(=O)c12	-62
SMILES	aSyn 5UTR act
CC(C)OC(=O)/C(=C/c1ccc2c(c1)c1ccccc1n2C)NC(=O)c1ccccc1	-145.9
COC(=O)c1ccc(NC(=O)c2cccc(C)c2)cc1	-65
CCn1c(C)nc2cc(C(=O)NNC(=S)Nc3ccc(F)cc3)ccc21	-126
COc1ccc(Nc2nc(N)c([N+](=O)[O-])c(NC3CCCCC3)n2)cc1	i
Cc1cc2oc3cc(NCCC4CCCN4C)ccc3c(=O)c2cc1C (configuration not stated)	-184.2
CCN(CC)CCCNC(=O)c1cc2c(=O)n(CC)c3ccccc3c2s1	-107
CCc1ccccc1NC(=O)c1cnc2scc(C)n2c1=O	-98.8
O=c1oc2ccccc2cc1-c1nc2c(s1)CCc1ccccc1-2	-81.1
Cc1ccc2c(c1)sc(=NC(=O)c1cccs1)n2C	i
CCCc1cc(-c2nc(N)ncc2-c2ccc3c(c2)OCCCO3)c(O)cc1OC	i
Cc1ccc(S(=O)(=O)/N=C2/C=C(C3C(=O)CC(C)(C)CC3=O)C(=O)c3ccccc32)cc1	-179.9
CC(=O)Nc1ccccc1C(=O)C(=O)Nc1cccc(F)c1	-148.8
O=C(O)c1cc(N/N=C/c2cccs2)ccc1Cl	-252.7
CCCc1nnc(NC(=O)C23CC4CC(CC(C4)C2)C3)s1	-118
CCOC(=O)C(NC(=O)c1ccccc1Cl)(Nc1ccc(C)c(C)c1)C(F)(F)F (configuration not stated)	-81
Cc1cccc2[nH]c(-c3ccc(NC(=O)c4ccco4)cc3)nc12	-225.3
O=C(Nc1nc2c(s1)CCc1ccccc1-2)c1cccs1	-109.6
O=C(N/N=C/C=C/c1ccco1)c1ccccc1Cl	-107
O=C(Nc1ccccc1F)c1ccc2ncsc2c1	-175
Cc1cc(N/N=C/c2ccccc2)nc(N2CCOCC2)n1	-83
CN1c2ccccc2C(O)=C(C(=O)Nc2ccccc2)S1(=O)=O	-83.7
Cn1cc(C(=O)c2ccc(Cl)cc2Cl)cc1C(=O)N/N=C(\N)COc1ccc(Cl)cc1Cl	i
Cc1ccc2nc(/C=C/c3cccc(F)c3)ccc2c1	-172
Cn1c(C(=O)NCCC2=CCCCC2)cc2c(=O)n3ccccc3nc21	-70
O=C(O)c1ccc(-c2noc(-c3ccc(F)cc3)n2)cc1	-93.1
SMILES	aSyn 5UTR act
CC(C)(C)C1(C)OC(=O)C(=Cc2ccc(OCC(=O)Nc3ccccc3)cc2)C(=O)O1 (configuration not stated)	-84
Cc1ccsc1CCNC(=O)C1CCC(=O)N(CCc2cccc(F)c2)C1 (configuration not stated)	-102
CC(C)c1ccc(NC(=O)c2ccccc2NC(=O)C2CCCCC2C(=O)O)cc1 (configuration not stated)	-121
Cc1ccc(NC(=S)NNC(=O)c2ccccc2OC(F)F)cc1	-86.7
COC(=O)C1=C(C)Nc2ccc(C)cc2S1	-64
Cc1ccc(-n2ncc3c(NCc4ccccc4)ncnc32)cc1	-188.7
O=C(/C=C/c1cccc([N+](=O)[O-])c1)Nc1ccc(Cl)cn1	-92
C/C(=N\Nc1ccc(F)cc1F)c1ccc(N2CCOCC2)cc1	-95.7
C/C(=C\c1ccccc1)C(=O)Nc1ccc(Cl)cn1	-180
Fc1ccc(-c2nc3ccccc3[nH]2)cc1	-96
CCOC(=O)C1CCN(C(=O)COc2ccc(Cl)cc2)CC1	-75
O=C(Nc1ccc(N2CCCC2)cc1)c1ccccc1F	-79.8
Cc1cc(SCC(=O)N/N=C/c2ccc(O)cc2O)c(C)cc1Br	i
COCCNC(=O)C(=O)Nc1ccc(Br)cc1	-103
CC(=O)c1c(C)[nH]c(C(=O)CSc2ccc(F)cc2)c1C	-182.0
Cc1nc(OCC(C)C)c2sc3nc4c(cc3c2n1)COC(C)(C)C4	-130.4
CCOC(=O)c1cc(-c2ccc(/C=C3/C(=O)N(c4ccc(C(=O)O)cc4)N=C3C)o2)ccc1Cl	-76
O=C(Nc1nnc(SCc2ccccc2)s1)C1=COCCO1	-72
Nc1c(C(=O)NC2CCCC2)sc2nc(-c3cccs3)ccc12	-74
CC(=O)CSc1ccc(-c2nc3ccccc3[nH]2)cn1	-72
CCCCN1C(=O)C(=O)N(CC(=O)N2N=C3/C(=C/c4ccco4)CCCC3C2c2ccco2)C1=O (configuration not stated)	-86.3
COc1ccc(NC(=O)c2cccc(OS(=O)(=O)N(C)C)c2)cc1	-116
O=C(Nc1cccnc1Cl)c1cc(-c2ccc(F)cc2)on1	-74
C=CCNC(=O)c1ccc2nc(Cc3ccc(OC)cc3)oc2c1	-139
Cc1nc2ccccn2c1C(=O)Nc1ccc(Cl)cc1	-159.6
SMILES	aSyn 5UTR act
O=C(CNc1ccc(Br)cc1)c1ccc(Br)s1	-68
Cc1csc(NC(=O)c2cnccn2)n1	-105
COc1ccc(C2CC(c3ccccc3)=NN2C(=O)COC(=O)c2cccnc2)cc1 (configuration not stated)	-62
Cc1ccc(C(=O)c2ccc(N3CCOCC3)c(F)c2)cc1	-109
O=C(CCl)Nc1ccc(N=Nc2ccccc2)cc1	-63
CCOC(=O)c1sc(=NC(=O)c2ccc(Cl)s2)n(C)c1C	-194
Cc1ccc(C(=O)Nc2cccc(O)c2)cc1S(=O)(=O)N1CCCCCC1	-139
Clc1nc2ccccc2cc1-c1nnn(-c2ccccc2)n1	-160
O=c1cc(-c2ccc3c(c2)OCO3)oc2ccccc12	-297
O=C(NCc1ccc(F)cc1)c1c2c(nc3ccccc13)CCC2	-70.6
O=C(NCCc1ccccc1)c1ccc(NS(=O)(=O)c2ccc3[nH]c(=O)[nH]c3c2)cc1	-72
CCC(C)/C(C)=N/NC(=O)c1ccc(CSc2nc3ccccc3s2)cc1 (configuration not stated)	-156
Fc1cccc(/C=N/Nc2ccc(Cl)nn2)c1	-116.0
CC1(C)NC(=O)N(CCCOc2ccc(Br)cc2Cl)C1=O	-148.1
COc1ccc(C(=O)N/N=C(\C)c2cccc(NC(=O)c3ccc(F)cc3)c2)c(OC)c1	-66
Cc1cccc(NC(=O)c2cnc3sccn3c2=O)c1	-74
COc1ccccc1/C=C/C=N/NC(=O)c1cccs1	-180
CCOC(=O)CSC1=NC(=O)/C(=C/c2ccc(Br)cc2)S1	-61.9
COC(=O)c1ccc(/C=N\N2CCN(c3ccccc3)CC2)cc1	-126.6
CCN(CC)C(=N)/C(C#N)=N/Nc1ccc(C)cc1	-136
CCC(C)N1C(=O)S/C(=C/c2ccc3c(c2)n(C)c(=O)n3C)C1=O (configuration not stated)	-69
